Experimental data published in PMC4336329 (PLoS ONE, 2015).
Out of some 310,000 compounds screened, about 14,000 (4.5%) showed an effect of 50% or more. The effect is printed as a negative number. The sample holds strong results, similar compounds and a random draw of the others, so the mix is not that of the screen.

Biological target: human ether-à-go-go-related gene (hERG) potassium channel (human, UniProt Q12809)
Assay: primary screen, population patch clamp on CHO cells stably expressing hERG; higher = less effect of the substance
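Note: peak tail current of the secondary pulse compared with the same well before compound.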

human ether-à-go-go-related gene (hERG) potassium channel, sequence (Q12809 whole entry, looked up): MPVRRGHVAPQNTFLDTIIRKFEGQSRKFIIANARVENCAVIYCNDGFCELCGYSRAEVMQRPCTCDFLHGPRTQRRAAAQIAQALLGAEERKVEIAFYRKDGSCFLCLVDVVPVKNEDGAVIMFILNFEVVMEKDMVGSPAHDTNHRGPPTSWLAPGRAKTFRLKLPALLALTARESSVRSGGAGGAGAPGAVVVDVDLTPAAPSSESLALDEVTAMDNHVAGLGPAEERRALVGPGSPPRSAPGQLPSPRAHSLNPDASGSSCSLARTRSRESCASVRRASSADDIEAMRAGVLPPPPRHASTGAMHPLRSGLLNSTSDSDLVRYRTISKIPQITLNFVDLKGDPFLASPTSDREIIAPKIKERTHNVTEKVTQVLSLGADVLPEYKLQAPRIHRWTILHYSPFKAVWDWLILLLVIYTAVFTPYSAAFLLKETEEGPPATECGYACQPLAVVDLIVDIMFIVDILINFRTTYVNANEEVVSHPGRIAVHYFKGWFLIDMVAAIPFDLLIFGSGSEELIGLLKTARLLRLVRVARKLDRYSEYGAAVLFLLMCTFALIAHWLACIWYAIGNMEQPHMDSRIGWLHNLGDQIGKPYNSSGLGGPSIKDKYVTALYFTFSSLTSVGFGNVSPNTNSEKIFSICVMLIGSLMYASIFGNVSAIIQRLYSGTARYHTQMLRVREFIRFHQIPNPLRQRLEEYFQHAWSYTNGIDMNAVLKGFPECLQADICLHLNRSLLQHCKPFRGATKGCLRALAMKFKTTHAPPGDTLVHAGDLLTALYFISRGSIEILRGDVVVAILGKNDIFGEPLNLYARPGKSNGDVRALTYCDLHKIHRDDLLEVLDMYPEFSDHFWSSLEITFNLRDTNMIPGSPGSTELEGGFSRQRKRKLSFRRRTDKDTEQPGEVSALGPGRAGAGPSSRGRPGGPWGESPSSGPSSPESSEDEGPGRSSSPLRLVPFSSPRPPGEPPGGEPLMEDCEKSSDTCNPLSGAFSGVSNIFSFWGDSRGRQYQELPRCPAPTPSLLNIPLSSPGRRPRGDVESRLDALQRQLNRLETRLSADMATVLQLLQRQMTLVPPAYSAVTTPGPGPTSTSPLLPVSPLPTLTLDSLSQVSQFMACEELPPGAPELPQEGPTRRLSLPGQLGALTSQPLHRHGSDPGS

Row | SMILES | hERG current change (%, negative = inhibition) at 10uM
1 | COc1cc(C(=O)NCCCc2nc3ccccc3n2Cc2cc(C)ccc2C)cc(OC)c1OC | -33.6%
2 | COc1ccccc1N1CCN(CC(O)COCCOc2ccc(Br)cc2)CC1.Cl (stereo not drawn) | -58.8%
3 | CN(CC(=O)Nc1ccccc1C(F)(F)F)C(=O)c1cc2c(s1)CCCCC2 | -29.2%
4 | CCOc1cc(N2CCOCC2)c(OCC)cc1NC(=O)c1oc2ccccc2c1C | 18.6%
5 | Cc1ccccc1-c1nc(CN2CCC(C(=O)O)CC2)c(C)o1 | -18.6%
6 | OC1CCN(Cc2cccc(Oc3ccccc3)c2)CC1 | 6.4%
7 | COC(=O)C1=C(N)N(c2ccccc2C(F)(F)F)C2=C(C(=O)CCC2)C1c1ccc2c(c1)OCO2 (stereo not drawn) | 20.5%
8 | COc1ccc(Nc2cc(C(=O)NCCCN3CCN(C)CC3)c3ccccc3n2)cc1 | 2.72%
9 | COc1ccc(S(=O)(=O)N2CCCC2C(=O)NCc2ccccc2Cl)cc1 (stereo not drawn) | -12.4%
10 | CCCCc1nc(NCc2ccccc2)c(C#N)c2c1COC(C)(C)C2 | 12.9%
11 | COc1ccc(N2CCN(C(=O)c3ccc(OCc4c(C)noc4C)c(OC)c3)CC2)cc1 | 6.01%
12 | O=C(Nc1ccc2oc(-c3cccnc3)nc2c1)c1ccc2c(c1)OCCO2 | 20.2%
13 | COC(=O)c1cc2c(ccn2-c2ccc(F)cc2)n1Cc1cccc(OC)c1 | 0.0373%
14 | COc1ccc(C(=O)N(C)CCCC2CCCC2)cc1OC1CCN(C(C)=O)CC1 | -32.2%
15 | Cc1ccc(N2CC(C(=O)N3CCN(c4ccccc4)CC3)CC2=O)cc1 (stereo not drawn) | -17.6%
16 | CCOC(=O)c1c(NC(=O)CN2CCN(C(=O)c3ccco3)CC2)sc(C(N)=O)c1C | -20.1%
17 | Cc1ccc(C(C)NC(=O)Cc2cccs2)c(C)c1 (stereo not drawn) | -9.26%
18 | CCC(=O)c1ccc(OCC(=O)NCC2(N3CCCCC3)CCCCC2)cc1 | -51.5%
19 | O=C(COc1ccccc1)N1CCN(C(=O)COc2ccccc2)CC1 | -32.2%
20 | CC(C)(C)NCC(O)COCc1ccc(Cl)cc1.Cl (stereo not drawn) | -24.6%

Row | SMILES | hERG current change (%, negative = inhibition) at 10uM
21 | CCOc1ccc(C(=S)N2CCN(C)CC2)cc1 | -82.2%
22 | CCCCOc1ccc(CSC(=N)N)cc1[N+](=O)[O-].Cl | -64.1%
23 | COc1ccc(S(=O)(=O)N2CCN(CC(=O)Nc3ccc(F)c(F)c3)CC2)cc1 | -66.4%
24 | Cc1nnc(SCC(=O)Nc2cc(C(C)(C)C)nn2-c2ccccc2)s1 | -12.9%
25 | Cc1c(C)c2ccc(OC(C)C(=O)NC3CC(C)(C)NC(C)(C)C3)cc2oc1=O (stereo not drawn) | 7.7%
26 | Cc1cnc(C(=O)OCC(=O)N2CCN(S(=O)(=O)c3ccc(Cl)cc3)CC2)cn1 | 4.81%
27 | O=C(COC(=O)/C=C/c1cccc(C(F)(F)F)c1)NCc1ccco1 | 13.5%
28 | CCN(CC(=O)NCc1ccc(Cl)cc1)C(=O)c1cc(S(=O)(=O)NCc2ccccc2)ccc1C | -25.6%
29 | Cc1ccccc1OCCNc1cc(N2CCCCC2)ccc1[N+](=O)[O-] | -17.2%
30 | O=C(O)C(=O)O.O=[N+]([O-])c1ccc(Oc2ccc(C(F)(F)F)cn2)cc1 | -53.9%
31 | Cc1ccc(NC(=O)CSc2nc(=O)n(CCCN3CCOCC3)c3c2CCCC3)cc1F | -50.2%
32 | CCOC(=O)N1CCN(CC(O)COc2ccc(CC)cc2)CC1.Cl (stereo not drawn) | -31.2%
33 | Cc1ccccc1CSc1nnc(-c2cccs2)n1Cc1ccco1 | -41.7%
34 | CCN(CC)S(=O)(=O)c1ccc(C)c(NC(=S)N2CCN(C/C=C/c3ccccc3)CC2)c1 | -2.74%
35 | CCn1c(-c2ccco2)n[nH]c1=S | 12%
36 | Cc1cccc(NC(=O)CSCC(=O)Nc2cc(Cl)ccc2N2CCN(C)CC2)c1 | -72.8%
37 | CN(/N=C/c1ccc(N(C)C)cc1)C1=NS(=O)(=O)c2ccccc21 | 20.6%
38 | O=C1NC(=O)C(CCc2ccncc2)(Cc2ccc(OCc3ccccc3)cc2)C(=O)N1 | 11.8%
39 | CC(C)(C)c1ccc(C(=O)NCCN2CCCC2)cc1.Cl | -6.48%
40 | CN(C)S(=O)(=O)Nc1cccc(-c2cn3c(n2)SCC3)c1 | 11.2%

Row | SMILES | hERG current change (%, negative = inhibition) at 10uM
41 | O=C(CN1CCOCC1)Nc1ccc(F)cc1 | 2.97%
42 | CCOC(=O)C1=C(N)n2c(s/c(=C/c3ccco3)c2=O)=C(C(=O)OC)C1c1ccco1 (stereo not drawn) | -2.57%
43 | CCC(NC(=O)c1ccccc1O)c1ccccc1 (stereo not drawn) | -33.3%
44 | Cc1ccc(CS(=O)(=O)c2ncc(Cl)c(C(=O)Nc3nnc(C(C)C)s3)n2)cc1 | 9.25%
45 | O=S1(=O)NC(=NCc2ccco2)c2ccccc21 | 2.66%
46 | CCCCCn1c(NC2CCCCC2)nc2c1c(=O)[nH]c(=O)n2C | -17.6%
47 | CCn1c(SCC(=O)Nc2nc(C)c(C)s2)nnc1-c1cccnc1 | -26.2%
48 | COc1ccc(-[n+]2c(-c3ccccc3)cc(-c3ccccc3)cc2-c2ccccc2)cc1.[O-][Cl+3]([O-])([O-])[O-] | -71.9%
49 | O=C1CC(C(=O)N2CCc3ccccc32)CN1c1ccccc1 (stereo not drawn) | -6.98%
50 | CCC1CCCCN1C(=S)NC1CCCCC1 (stereo not drawn) | 17.2%
51 | COc1ccc(N2CCN(c3nc4ccccn4c(=O)c3/C=C(\C#N)S(=O)(=O)c3ccccc3)CC2)cc1 | -2.49%
52 | CCN(CC)S(=O)(=O)c1cccc(-c2nnc(SCC#N)n2Cc2ccccc2)c1 | -25.5%
53 | CN(CC(=O)Nc1ccc(C(N)=O)cc1)CC(=O)Nc1ccccc1Br | 11%
54 | COc1ccc(OCC(=O)Nc2cccc(C(C)=O)c2)cc1 | -7.29%
55 | C/C(=N\NC(=O)COc1ccccc1-c1ccccc1)c1cccnc1 | -53.9%
56 | O=C(CSc1nncn1-c1ccccc1)Nc1c(F)cccc1F | 3.19%
57 | CC1=C(C(=O)OCCc2ccccc2)C(c2ccsc2)NC(=O)N1C (stereo not drawn) | -10.9%
58 | Cc1cccn2c(=O)c3cc(C#N)c(=NC(=O)c4cccnc4)n(CC4CCCO4)c3nc12 (stereo not drawn) | -51.1%
59 | Cc1ccc(Nc2cc(C)nc3ccc(C)cc23)cc1 | -37.9%
60 | COc1ccc(S(=O)(=O)NCc2ccc(C(=O)NCCCN3CC(C)CC(C)C3)cc2)cc1 (stereo not drawn) | -28.1%
